This is part of a sample that, as a whole, favours compounds with a hit. Of some 83,000 tested, about 20% had one in any assay.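 Treatment: one concentration, 48 hours, 96-well format. Scoring: percent growth, with anything below 10 considered active.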 Values without a mark were called inactive. Activity calls are given as the source filed them.

Assay in all cases: NCI-60 one-dose screen, 48 h (100 = growth as untreated, 0 = no growth, -100 = all killed)
What all share (conditions): 10 µM unless noted

Assay [1] relates to SK-MEL-2 melanoma.
The subject of assay [2] is EKVX NSCLC.
The test system of assay [3] is SN12C renal.
The subject of assay [4] is UO-31 renal.
Assay [5] relates to TK-10 renal.
The subject of assay [6] is ACHN renal.
The subject of assay [7] is CAKI-1 renal.
In assay [8] the test system is A498 renal.
Assay [9] has as its system CCRF-CEM leukemia.
Assay [10] deals with MOLT-4 leukemia.

Regarding `CN(C)CCCNC(=O)c1cc(NC(=O)c2cc(NC(=O)c3ccc(C#Cc4ccccc4)cc3)cn2C)cn1C`, the growth in assay [1] was -88.8% (active); in assay [2] it was 27%; in assay [3], -18.5% (active); in [4] it was 36.1%; in assay [5], 42.9%; in [6], 19.2%. In addition, the growth in assay [7] is 18.6%; in [8] it was 83.5%; in assay [9], -24.3% (active); in assay [10] it was -29.5% (active).

As to `c1ccc(-c2csc(Nc3cccc(Nc4nc(-c5ccccc5)cs4)c3)n2)cc1`, the growth in [1] was 64.9%; in [2] it was 37.7%; in assay [3], 43.4%; in assay [4] it was 32.3%; in [5], 68.6%; in assay [6], 36.2%. Besides, the growth was 34.9% in assay [7], 85.5% in assay [8], 38.6% in assay [9] and 13.7% in [10].

For the compound `CC12CC[C@@H]3[C@]4(C)COC(c5c(F)cccc5F)O[C@@H]4CC[C@@]3(C)[C@@H]1CC(C1=CCOC1=O)O2` (stereo not given in full), the growth is 81.2% in assay [1]; 70.3% in assay [2]; 66.6% in assay [3]; 76.4% in assay [4]; 93.5% in assay [5]; 35% in [6]. Besides, the growth is 87.2% in assay [7], 106% in assay [8], 74.8% in [9] and 52.6% in [10].

For the compound `Cn1cc(-c2nnc(N)nc2-c2c[nH]c3ccc(F)cc23)c2cccnc21`, the growth in assay [1] is 15.7%; in [2] it was 62.4%; in assay [3], 45.9%; in assay [4], 48.4%; in assay [5], 82.4%; in assay [6], 54.6%. The growth was 45.7% in assay [7], 86.2% in assay [8], 47.9% in [9] and 28.9% in assay [10].

As for `Cn1cc(NC(=O)c2cc(NC(=O)c3ccc(C#Cc4ccccc4)cc3)cn2C)cc1C(=O)NCCCN1CCOCC1`, the growth in assay [1] is 86.2%; in assay [2] it was 80.9%; in assay [3], 40%; in assay [4], 67.8%; in assay [5], 126%; in assay [6], 63.8%. The growth in assay [7] was 56.9%; in assay [8] it was 114%; in assay [9] it was 0.88% (active); in assay [10] it was -19.3% (active).

Turning to `CC(C)CCNC(=O)N/C(N)=N/c1nc2ccccc2s1`, the growth was 86.4% in assay [1]; 28.3% in assay [2]; 73.6% in assay [3]; 73.7% in assay [4]; 88.3% in [5]; 58.4% in [6]. For the same compound, the growth in assay [7] is 52.1%; in assay [8], 116%; in [9] it was 59.1%; in assay [10], 29.6%.

For the compound `COc1cc2c(c(OC)c1OC)C(=O)CC(c1cccc(NC(=O)c3cc([N+](=O)[O-])ccc3Cl)c1)O2` (stereo not given), the growth is 15% in [1]; 52.3% in [2]; 24% in [3]; 29.9% in assay [4]; 65.8% in assay [5]; 6.5% (active) in [6]. Besides, the growth is 20.8% in assay [7], 131% in assay [8], 22.8% in assay [9] and 14.4% in [10].

As for `CN(C)c1nc(NCCNS(=O)(=O)c2ccc(C3=Nc4c(N)nc(N)nc4NC(c4ccc(Cl)cc4)C3)cc2)nc(Nc2ccc(F)cc2)n1` (stereo not given), the growth was -2.74% (active) in [1]; 43.3% in assay [2]; 47.1% in [3]; 81.1% in assay [4]; 79.6% in assay [5]; 73.8% in assay [6]. The growth is 72.4% in [7], 76.5% in assay [8], 14% in assay [9] and 7.27% (active) in assay [10].

As for `N/C(=N\c1nc2ccccc2s1)NC(=O)NCCCCCCO`, the growth is 50.1% in assay [1]; 19.6% in [2]; 45.5% in [3]; 43.5% in assay [4]; 51.2% in assay [5]; 39.5% in [6]. Also, the growth was 32% in assay [7], 61% in assay [8], 60.3% in assay [9] and 4.34% (active) in assay [10].

On to `O=C(c1ccccc1)C(c1c[nH]c2ccccc12)c1c[nH]c2ccccc12`, for which the growth in assay [1] is 71.9%; in assay [2], 76.5%; in assay [3], 49%; in assay [4], 45%; in assay [5], 142%; in assay [6], 53.5%. Besides, the growth in [7] was 31.6%; in assay [8], 98.1%; in assay [9], 3.87% (active); in [10], 16.5%.

Take `N#Cc1c(-c2ccc(Cl)cc2)nc2n[nH]c(-c3ccc(Cl)cc3)c2c1-c1cccs1`: the growth in assay [1] is 58.6%; in assay [2], 30.3%; in assay [3] it was 45.7%; in assay [4], 35.1%; in assay [5], 97.3%; in assay [6] it was 62.8%. Moreover, the growth in assay [7] was 39%; in assay [8], 105%; in assay [9], 38.1%; in [10], 3.89% (active).

As to `COc1ccc2c(c1)c(-c1cc(N)n3nc(-c4cn(C)c5ccccc45)cc3n1)cn2C`, the growth in [1] was -92.4% (active); in [2], -63.1% (active); in [3] it was -59.6% (active); in assay [4] it was -88.3% (active); in assay [5] it was -79% (active); in assay [6], -98.7% (active). In addition, the growth was -77.4% (active) in assay [7], -20.3% (active) in assay [8], -24.3% (active) in assay [9] and 0.804% (active) in [10].

For the compound `COc1ccc(C(=O)/C=C/c2ccc(OCc3ccc(F)cc3)c(OC)c2)cc1OC`, the growth in assay [1] was 52.9%; in assay [2], 59.9%; in assay [3], -1.58% (active); in [4], 21.5%; in assay [5], 39.6%; in assay [6], 28.5%. The growth in assay [7] is 32.6%; in [8], 94.7%; in assay [9], 7.26% (active); in [10] it was 9.77% (active).

On to `O=C(c1ccccc1)c1ccc2nc(-c3cccc(Cl)c3)[nH]c2c1`, for which the growth in assay [1] is 106%; in assay [2], 105%; in assay [3], 99.5%; in [4], 95.4%; in [5], 95.9%; in assay [6], 100%. Besides, the growth in assay [7] is 106%; in assay [8], 114%; in [9], 113%; in [10] it was 103%.

For the compound `CC(=O)/C=C/c1cccc2c1C(=O)NC(C)(c1cc3cc(Br)ccc3oc1=O)N2` (stereo not given), the growth was -0.79% (active) in assay [1]; 34.3% in [2]; 12.7% in [3]; 22% in [4]; 58.6% in assay [5]; 22.7% in [6]. The growth in [7] is 21.3%; in assay [8] it was 104%; in [9], 0.825% (active); in assay [10] it was -6.34% (active).

With `Cc1cccc(-c2nc(Nc3ccc(C)c(S(N)(=O)=O)c3)c3ccccc3n2)c1`, the growth was 52.2% in [1]; 22.7% in [2]; 29.8% in assay [3]; 25.2% in [4]; 60.1% in assay [5]; 15.3% in [6]. For the same compound, the growth in assay [7] was 24%; in [8], 52.8%; in [9], 17.7%; in [10], 16.8%.

In the case of `COc1ccc([C@H](C)Nc2nc(Cl)nc3ccccc23)cc1`, the growth in assay [1] was 70.2%; in assay [2], 19.2%; in [3], 47.9%; in assay [4] it was 47.1%; in assay [5], 66.9%; in [6], 54.3%. In addition, the growth in assay [7] was 56.4%; in assay [8], 108%; in [9], 34.9%; in [10], 20.8%.

On to `Nc1nnc(-c2c[nH]c3ccc(Br)cc23)c(-c2c[nH]c3ncc(Br)cc23)n1`, for which the growth in assay [1] was -33.2% (active); in [2], 46.6%; in assay [3], 46.5%; in [4], 42.1%; in assay [5] it was 33.1%; in assay [6], 29.6%. In addition, the growth was 21% in assay [7], 17.6% in assay [8], 13.4% in [9] and 2.51% (active) in [10].

Take `Cc1ccc(C2=NN(c3nc(-c4cc5ccccc5oc4=O)cs3)C(c3ccc(C)cc3)C2)cc1` (stereo not given): the growth in [1] was 104%; in assay [2] it was 93.6%; in assay [3], 104%; in assay [4], 68%; in assay [5], 163%; in [6], 102%. Further, the growth is 88.2% in assay [7], 127% in [8], 101% in assay [9] and 98.5% in [10].

Take `Nc1nnc(-c2c[nH]c3ncc(Br)cc23)c(-c2c[nH]c3ccc(F)cc23)n1`: the growth is 25.3% in assay [1]; 41.5% in [2]; 38.8% in assay [3]; 42.8% in [4]; 67% in [5]; 40.8% in assay [6]. Also, the growth in assay [7] is 42.7%; in assay [8], 74%; in assay [9], 42.7%; in assay [10], 9.73% (active).

Regarding `COc1ccc(-c2ccc(SCC(=O)Nc3ccc(S(N)(=O)=O)cc3Br)nn2)cc1`, the growth in [1] is 68.9%; in assay [2], 78%; in assay [3] it was 88.4%; in assay [4], 88.3%; in assay [5] it was 116%; in assay [6] it was 86.7%. The growth in assay [7] is 63.1%; in [8] it was 89.8%; in [9] it was 98.7%; in [10], 93.7%.

With `CCCCNC(=S)Nc1ccc(OCc2nc3ccccc3[nH]2)cc1`, the growth in [1] is 69.1%; in assay [2] it was 62.3%; in assay [3], 64.5%; in assay [4], 41.1%; in assay [5], 98.8%; in assay [6], 45.5%. Besides, the growth in assay [7] was 40%; in assay [8] it was 96.5%; in assay [9], 34.2%; in assay [10], 35.2%.

As for `CC(C)c1sc(NC(=O)c2cc(NC(=O)c3cc(NC(=O)c4cscn4)cn3C)cn2C)nc1C(=O)NCCCN(C)C`, the growth in assay [1] is -79.4% (active); in [2], 27%; in assay [3], 19.1%; in assay [4] it was 85%; in assay [5] it was 85.3%; in [6], 98.7%. Moreover, the growth in assay [7] was 91%; in assay [8], 113%; in [9], 1.16% (active); in assay [10] it was 5.49% (active).

As for `C/C(=N\N=C\c1cc([N+](=O)[O-])ccc1Cl)c1ccc2c(c1)Nc1ccccc1S2`, the growth is 90.5% in [1]; 48.5% in [2]; 12.4% in assay [3]; -13.7% (active) in assay [4]; 8.88% (active) in assay [5]; -43.5% (active) in [6]. Further, the growth was 31.3% in assay [7], 6.23% (active) in [8], 55% in [9] and 44% in assay [10].

With `Cn1cc(-c2cc(N)n3nc(-c4cn(C)c5ncccc45)cc3n2)c2cccnc21`, the growth was 95.8% in assay [1]; 95% in assay [2]; 90% in [3]; 89.2% in assay [4]; 86% in [5]; 109% in [6]. Moreover, the growth in assay [7] was 86.5%; in assay [8] it was 87.2%; in assay [9] it was 85.2%; in [10], 53.5%.

With `COc1cc(NC(=O)c2cccc(C3CCc4c(cc(OC)c(OC)c4OC)O3)c2)cc(OC)c1OC` (stereo not given), the growth in [1] is -1.8% (active); in assay [2], 35.3%; in assay [3] it was 13.2%; in assay [4], 3.46% (active); in assay [5] it was 56.6%; in [6] it was 17.3%. For the same compound, the growth in [7] is 14.8%; in assay [8] it was 112%; in assay [9] it was 18.1%; in assay [10], 11.8%.

Source of the values: PubChem BioAssay (NCI).
